A number with no mark means an inactive call.

Holding throughout (assay): log2 ratio of Biotin-Ahx-Ub-VS probe labelling (fragment/DMSO); higher = less target engagement (more negative = stronger competition), active = hit call of the paper (q ≤ 0.05, log2 ratio ≤ -1)
Holding throughout (conditions): compound concentration: 200 uM; treatment time: 3 h

One experiment deals with UniProt O00507. The gist of the method:
(§1)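 HEK293T lysate (495 µg per sample, in Tris/CHAPS/IGEPAL buffer with protease inhibitors) was exposed in triplicate for 3 h to fragment at 200 µM or to vehicle, then to Biotin-Ahx-Ub-VS at 0.5 µM final for 1 h. Labelled DUBs were enriched on NeutrAvidin, digested with LysC and trypsin, and analysed by diaPASEF LC-MS/MS. Spectronaut label-free quantities were normalised to the global median, and values are average log2 ratios of fragment over vehicle from an unpaired t-test. Only proteins with ≥2 unique peptides were used.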

A further experiment has as its target UniProt P51784. The gist of the method:
as §1

The target of another experiment is T1, UniProt Q5T2D3.
T1 sequence (whole entry): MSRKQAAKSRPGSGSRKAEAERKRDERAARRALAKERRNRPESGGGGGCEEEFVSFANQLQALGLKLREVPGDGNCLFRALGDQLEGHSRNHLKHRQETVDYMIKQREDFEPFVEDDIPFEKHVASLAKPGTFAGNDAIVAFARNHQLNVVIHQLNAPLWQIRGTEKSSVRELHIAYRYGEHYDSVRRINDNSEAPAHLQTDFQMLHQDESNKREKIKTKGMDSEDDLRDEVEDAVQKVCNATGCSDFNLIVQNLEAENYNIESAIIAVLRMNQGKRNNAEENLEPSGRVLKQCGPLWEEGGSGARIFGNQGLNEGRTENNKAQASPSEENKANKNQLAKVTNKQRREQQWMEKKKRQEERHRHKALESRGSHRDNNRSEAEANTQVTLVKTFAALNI
The gist of the method: as §1

In the next experiment the target is T2, UniProt Q8TE49.
T2 sequence (whole entry): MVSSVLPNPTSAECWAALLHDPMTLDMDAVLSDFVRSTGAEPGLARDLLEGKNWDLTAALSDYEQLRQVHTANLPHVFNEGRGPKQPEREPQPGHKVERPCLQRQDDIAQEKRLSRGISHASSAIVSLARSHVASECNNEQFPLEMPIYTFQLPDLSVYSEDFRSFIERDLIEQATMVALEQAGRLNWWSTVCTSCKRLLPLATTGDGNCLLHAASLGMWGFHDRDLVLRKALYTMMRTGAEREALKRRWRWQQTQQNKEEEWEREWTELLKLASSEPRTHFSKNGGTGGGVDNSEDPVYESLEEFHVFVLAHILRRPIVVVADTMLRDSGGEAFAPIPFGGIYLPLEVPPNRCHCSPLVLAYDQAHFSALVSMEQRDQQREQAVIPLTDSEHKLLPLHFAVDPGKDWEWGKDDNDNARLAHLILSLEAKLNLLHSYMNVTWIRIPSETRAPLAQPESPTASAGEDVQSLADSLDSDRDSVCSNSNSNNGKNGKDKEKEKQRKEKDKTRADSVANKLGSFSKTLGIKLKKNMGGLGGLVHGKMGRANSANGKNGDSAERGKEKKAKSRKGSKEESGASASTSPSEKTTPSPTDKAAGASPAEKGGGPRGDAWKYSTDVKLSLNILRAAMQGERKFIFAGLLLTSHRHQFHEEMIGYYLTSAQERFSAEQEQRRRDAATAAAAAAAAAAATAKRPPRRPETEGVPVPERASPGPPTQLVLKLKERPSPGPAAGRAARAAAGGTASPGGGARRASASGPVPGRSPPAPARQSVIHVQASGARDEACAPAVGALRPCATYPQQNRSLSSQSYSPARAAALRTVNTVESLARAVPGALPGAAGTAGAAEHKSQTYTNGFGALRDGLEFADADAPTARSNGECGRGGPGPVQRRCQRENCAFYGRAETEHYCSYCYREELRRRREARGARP
The gist of the method:
as §1

The target in the next experiment is T3, UniProt Q9P2H5.
T3 sequence (whole entry): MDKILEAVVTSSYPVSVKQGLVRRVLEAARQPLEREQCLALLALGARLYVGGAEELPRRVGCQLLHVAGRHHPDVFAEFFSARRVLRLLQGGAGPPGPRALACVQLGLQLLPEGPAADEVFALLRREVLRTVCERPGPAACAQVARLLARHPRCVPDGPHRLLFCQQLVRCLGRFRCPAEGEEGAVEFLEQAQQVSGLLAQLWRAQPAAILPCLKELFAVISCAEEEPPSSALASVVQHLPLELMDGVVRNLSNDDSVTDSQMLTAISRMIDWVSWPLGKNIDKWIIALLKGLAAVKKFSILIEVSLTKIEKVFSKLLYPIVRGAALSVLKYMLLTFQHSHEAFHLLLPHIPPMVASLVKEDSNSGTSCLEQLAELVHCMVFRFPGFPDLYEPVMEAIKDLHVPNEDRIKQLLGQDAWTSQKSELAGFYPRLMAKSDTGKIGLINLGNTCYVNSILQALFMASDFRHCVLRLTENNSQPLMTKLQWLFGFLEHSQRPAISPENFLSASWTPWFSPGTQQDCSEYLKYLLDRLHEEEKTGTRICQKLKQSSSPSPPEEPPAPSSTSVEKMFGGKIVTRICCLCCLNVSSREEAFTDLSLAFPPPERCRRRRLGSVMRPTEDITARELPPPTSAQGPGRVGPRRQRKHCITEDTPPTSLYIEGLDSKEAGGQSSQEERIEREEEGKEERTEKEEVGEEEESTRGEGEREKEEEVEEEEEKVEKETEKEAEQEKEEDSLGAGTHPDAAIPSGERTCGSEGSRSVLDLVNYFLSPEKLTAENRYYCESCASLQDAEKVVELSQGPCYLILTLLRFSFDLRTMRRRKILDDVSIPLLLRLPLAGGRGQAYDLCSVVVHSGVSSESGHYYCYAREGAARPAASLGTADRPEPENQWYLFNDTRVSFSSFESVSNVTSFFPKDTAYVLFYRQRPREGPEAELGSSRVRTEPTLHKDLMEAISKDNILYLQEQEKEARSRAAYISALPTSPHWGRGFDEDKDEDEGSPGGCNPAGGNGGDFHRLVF
The gist of the method:
as §1

The target in the next experiment is T4, UniProt Q9UGI0.
T4 sequence (whole entry): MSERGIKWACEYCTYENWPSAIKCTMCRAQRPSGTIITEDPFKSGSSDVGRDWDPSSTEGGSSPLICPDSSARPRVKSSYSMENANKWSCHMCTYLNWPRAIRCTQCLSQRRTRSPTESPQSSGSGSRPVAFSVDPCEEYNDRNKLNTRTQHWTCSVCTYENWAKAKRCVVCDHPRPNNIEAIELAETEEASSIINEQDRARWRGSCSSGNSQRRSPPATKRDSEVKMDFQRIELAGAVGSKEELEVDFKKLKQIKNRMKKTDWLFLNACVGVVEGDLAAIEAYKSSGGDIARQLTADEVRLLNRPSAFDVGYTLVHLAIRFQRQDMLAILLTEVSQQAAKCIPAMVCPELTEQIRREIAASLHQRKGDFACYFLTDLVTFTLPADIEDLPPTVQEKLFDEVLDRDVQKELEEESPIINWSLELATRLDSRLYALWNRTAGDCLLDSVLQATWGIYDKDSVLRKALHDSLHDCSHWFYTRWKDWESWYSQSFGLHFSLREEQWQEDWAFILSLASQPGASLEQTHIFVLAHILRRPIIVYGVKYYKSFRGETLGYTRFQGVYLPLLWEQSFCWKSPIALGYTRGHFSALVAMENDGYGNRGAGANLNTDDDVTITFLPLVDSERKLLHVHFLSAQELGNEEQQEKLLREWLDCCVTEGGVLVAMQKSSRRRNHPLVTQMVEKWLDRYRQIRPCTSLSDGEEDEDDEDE
The gist of the method:
as §1

For a further experiment, the target named is T5, YOD1 (UniProt Q5VVQ6).
T5 sequence (whole entry): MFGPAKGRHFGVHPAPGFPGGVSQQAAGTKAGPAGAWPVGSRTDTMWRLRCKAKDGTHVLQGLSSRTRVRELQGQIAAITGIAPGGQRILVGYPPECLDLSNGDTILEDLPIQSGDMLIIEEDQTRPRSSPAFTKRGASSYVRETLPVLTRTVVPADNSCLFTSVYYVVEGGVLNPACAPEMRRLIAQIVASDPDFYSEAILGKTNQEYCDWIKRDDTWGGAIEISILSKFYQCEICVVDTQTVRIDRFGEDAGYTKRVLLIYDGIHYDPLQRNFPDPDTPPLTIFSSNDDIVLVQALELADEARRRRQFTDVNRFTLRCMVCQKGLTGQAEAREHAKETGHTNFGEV
The gist of the method:
as §1

Sequence of UniProt P51784 (P51784 whole entry): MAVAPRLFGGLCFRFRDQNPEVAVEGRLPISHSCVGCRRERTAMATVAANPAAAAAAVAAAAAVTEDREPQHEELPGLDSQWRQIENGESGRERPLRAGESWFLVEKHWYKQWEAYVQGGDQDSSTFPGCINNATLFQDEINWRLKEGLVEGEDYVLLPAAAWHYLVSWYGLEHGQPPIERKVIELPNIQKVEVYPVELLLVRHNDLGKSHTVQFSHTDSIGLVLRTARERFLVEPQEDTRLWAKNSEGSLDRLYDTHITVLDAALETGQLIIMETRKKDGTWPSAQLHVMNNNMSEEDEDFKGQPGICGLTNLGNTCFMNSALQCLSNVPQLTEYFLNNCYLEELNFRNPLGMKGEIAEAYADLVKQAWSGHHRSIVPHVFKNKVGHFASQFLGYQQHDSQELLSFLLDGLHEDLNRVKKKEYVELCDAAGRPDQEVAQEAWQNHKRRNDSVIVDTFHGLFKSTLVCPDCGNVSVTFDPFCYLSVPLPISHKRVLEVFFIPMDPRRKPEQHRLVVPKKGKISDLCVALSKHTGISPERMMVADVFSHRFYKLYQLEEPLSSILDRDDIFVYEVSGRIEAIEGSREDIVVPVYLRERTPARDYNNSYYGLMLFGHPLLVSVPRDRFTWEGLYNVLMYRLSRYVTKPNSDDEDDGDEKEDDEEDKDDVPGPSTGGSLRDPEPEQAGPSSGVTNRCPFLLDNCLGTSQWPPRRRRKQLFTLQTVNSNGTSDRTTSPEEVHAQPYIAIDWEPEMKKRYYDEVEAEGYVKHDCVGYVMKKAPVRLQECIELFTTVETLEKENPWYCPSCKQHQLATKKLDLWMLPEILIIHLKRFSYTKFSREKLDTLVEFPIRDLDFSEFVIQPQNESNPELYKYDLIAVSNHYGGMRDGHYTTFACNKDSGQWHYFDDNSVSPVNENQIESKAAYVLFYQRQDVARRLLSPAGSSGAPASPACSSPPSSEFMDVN
Sequence of UniProt O00507 (O00507 whole entry, the tested form may be a part): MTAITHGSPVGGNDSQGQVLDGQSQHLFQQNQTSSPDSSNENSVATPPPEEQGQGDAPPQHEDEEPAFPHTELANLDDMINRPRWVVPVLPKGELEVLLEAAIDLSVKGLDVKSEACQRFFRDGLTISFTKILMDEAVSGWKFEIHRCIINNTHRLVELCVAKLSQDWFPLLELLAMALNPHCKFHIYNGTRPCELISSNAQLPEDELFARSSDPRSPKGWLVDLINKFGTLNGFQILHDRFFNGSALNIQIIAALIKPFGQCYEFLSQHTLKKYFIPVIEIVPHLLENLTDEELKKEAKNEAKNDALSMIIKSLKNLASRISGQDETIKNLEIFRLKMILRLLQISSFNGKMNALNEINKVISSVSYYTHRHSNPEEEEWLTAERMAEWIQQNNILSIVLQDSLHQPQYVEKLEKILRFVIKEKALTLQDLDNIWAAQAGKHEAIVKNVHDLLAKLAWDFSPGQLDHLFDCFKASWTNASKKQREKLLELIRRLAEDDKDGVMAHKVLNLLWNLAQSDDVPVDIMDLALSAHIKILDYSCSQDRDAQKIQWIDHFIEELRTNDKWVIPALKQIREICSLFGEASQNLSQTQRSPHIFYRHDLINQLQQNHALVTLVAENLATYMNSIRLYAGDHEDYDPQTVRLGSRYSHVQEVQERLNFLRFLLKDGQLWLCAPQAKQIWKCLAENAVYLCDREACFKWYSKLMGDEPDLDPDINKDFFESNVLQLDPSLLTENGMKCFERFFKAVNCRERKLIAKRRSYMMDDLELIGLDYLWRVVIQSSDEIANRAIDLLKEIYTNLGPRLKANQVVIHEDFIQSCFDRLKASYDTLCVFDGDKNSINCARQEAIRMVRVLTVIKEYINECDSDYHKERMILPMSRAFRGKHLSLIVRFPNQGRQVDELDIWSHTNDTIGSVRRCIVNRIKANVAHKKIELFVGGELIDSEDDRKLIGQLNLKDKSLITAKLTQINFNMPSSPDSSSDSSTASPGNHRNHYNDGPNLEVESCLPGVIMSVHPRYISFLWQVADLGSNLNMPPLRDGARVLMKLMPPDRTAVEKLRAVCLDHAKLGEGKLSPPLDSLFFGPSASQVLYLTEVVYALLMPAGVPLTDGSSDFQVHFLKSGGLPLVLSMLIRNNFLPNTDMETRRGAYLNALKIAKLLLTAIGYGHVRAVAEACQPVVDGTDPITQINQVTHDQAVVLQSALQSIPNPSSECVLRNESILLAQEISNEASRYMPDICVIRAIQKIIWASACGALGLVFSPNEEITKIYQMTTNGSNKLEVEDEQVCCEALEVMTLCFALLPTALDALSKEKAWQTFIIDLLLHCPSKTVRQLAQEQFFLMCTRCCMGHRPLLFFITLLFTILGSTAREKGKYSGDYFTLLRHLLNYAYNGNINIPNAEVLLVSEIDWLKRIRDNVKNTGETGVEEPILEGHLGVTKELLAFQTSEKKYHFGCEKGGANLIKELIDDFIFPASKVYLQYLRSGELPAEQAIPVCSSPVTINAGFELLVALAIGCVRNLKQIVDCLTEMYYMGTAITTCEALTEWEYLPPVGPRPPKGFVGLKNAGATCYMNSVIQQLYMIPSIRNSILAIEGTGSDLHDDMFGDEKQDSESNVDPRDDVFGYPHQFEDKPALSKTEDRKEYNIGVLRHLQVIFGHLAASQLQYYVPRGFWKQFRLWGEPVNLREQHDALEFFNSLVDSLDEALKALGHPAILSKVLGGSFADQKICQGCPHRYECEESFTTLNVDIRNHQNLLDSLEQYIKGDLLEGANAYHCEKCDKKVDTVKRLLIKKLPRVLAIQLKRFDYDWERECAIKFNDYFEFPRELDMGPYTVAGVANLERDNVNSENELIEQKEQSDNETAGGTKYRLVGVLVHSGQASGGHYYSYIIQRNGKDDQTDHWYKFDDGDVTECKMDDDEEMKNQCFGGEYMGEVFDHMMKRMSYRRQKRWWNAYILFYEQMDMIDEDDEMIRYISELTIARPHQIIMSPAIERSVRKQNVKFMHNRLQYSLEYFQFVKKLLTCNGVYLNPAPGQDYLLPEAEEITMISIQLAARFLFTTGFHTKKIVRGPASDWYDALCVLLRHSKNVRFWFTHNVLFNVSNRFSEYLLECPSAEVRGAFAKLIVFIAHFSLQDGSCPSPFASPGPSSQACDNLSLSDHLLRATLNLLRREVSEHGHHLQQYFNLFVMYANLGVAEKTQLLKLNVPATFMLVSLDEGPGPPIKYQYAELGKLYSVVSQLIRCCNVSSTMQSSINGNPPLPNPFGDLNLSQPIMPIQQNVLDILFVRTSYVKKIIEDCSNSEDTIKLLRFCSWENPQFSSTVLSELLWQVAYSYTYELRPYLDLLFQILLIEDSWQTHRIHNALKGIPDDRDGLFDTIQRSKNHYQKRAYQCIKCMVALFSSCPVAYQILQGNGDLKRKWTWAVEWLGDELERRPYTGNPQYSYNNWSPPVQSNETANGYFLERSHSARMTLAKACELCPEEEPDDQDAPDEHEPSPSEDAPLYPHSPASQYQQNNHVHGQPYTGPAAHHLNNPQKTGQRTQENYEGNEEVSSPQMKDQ

For the molecule `CS(=O)(=O)c1ccc(CNC(=O)CCl)cc1`, the “log2 ratio of Biotin-Ahx-Ub-VS probe labelling” value (“log2 ratio” for short) was -0.143 in the experiment with UniProt O00507; -0.0799 with UniProt P51784; -0.383 in the experiment with UniProt Q5T2D3; -0.563 with UniProt Q8TE49; 0.0147 in the experiment with UniProt Q9P2H5; -0.189 in the experiment with UniProt Q9UGI0. Also, the “log2 ratio” value in the experiment with YOD1 is -0.172.
Consider `Cl.O=C(CCl)N1CCC(Cc2nccs2)C1` (stereo not drawn), for which the “log2 ratio” value in the experiment with UniProt O00507 was -0.185; with UniProt P51784 it was 0.0118; with UniProt Q5T2D3 it was -0.239; with UniProt Q8TE49, -0.308; with UniProt Q9P2H5, -0.239; with UniProt Q9UGI0, -0.507. Besides, the “log2 ratio” value with YOD1 was -0.104.
As for `Cc1cccc(N2CCC(NC(=O)CCl)C2=O)c1` (stereo not drawn), the “log2 ratio” value is 0.294 with UniProt O00507; -0.28 in the experiment with UniProt P51784; -0.334 with UniProt Q5T2D3; -0.961 with UniProt Q8TE49; -0.395 with UniProt Q9P2H5; -0.883 with UniProt Q9UGI0. In the experiment with YOD1, the “log2 ratio” value is -0.459.
On to `CCN(C(=O)CCl)C1CCCCC1`, for which the “log2 ratio” value with UniProt O00507 was 0.476; in the experiment with UniProt P51784, 0.0309; with UniProt Q5T2D3, -0.00741; with UniProt Q8TE49 it was -0.32; in the experiment with UniProt Q9P2H5, -0.0524; in the experiment with UniProt Q9UGI0, 0.069. Besides, in the experiment with YOD1, the “log2 ratio” value is 0.333.
For the molecule `CCC(NC(=O)CCl)c1ccc(Cl)cc1` (stereo not drawn), the “log2 ratio” value was 0.32 with UniProt O00507; 0.0791 with UniProt P51784; -0.182 in the experiment with UniProt Q5T2D3; -0.735 in the experiment with UniProt Q8TE49; -0.319 with UniProt Q9P2H5; -0.279 with UniProt Q9UGI0. For the same molecule, in the experiment with YOD1, the “log2 ratio” value is 0.188.
With `O=C(CCl)Nc1cc2c(cc1Cl)OCCO2`, the “log2 ratio” value was 0.223 with UniProt O00507; 0.121 with UniProt P51784; -0.437 with UniProt Q5T2D3; -0.908 in the experiment with UniProt Q8TE49; -0.253 with UniProt Q9P2H5; -0.402 with UniProt Q9UGI0. The “log2 ratio” value with YOD1 was 0.302.
For the molecule `CCc1c[nH]c(CNC(=O)CCl)n1.Cl`, the “log2 ratio” value was -0.772 with UniProt O00507; -0.123 in the experiment with UniProt P51784; -0.363 with UniProt Q5T2D3; -0.324 in the experiment with UniProt Q8TE49; -0.147 in the experiment with UniProt Q9P2H5; -0.736 with UniProt Q9UGI0. Further, the “log2 ratio” value with YOD1 is -0.491.
For the molecule `Cl.Cn1c(CNC(=O)CCl)nc2cccnc21`, the “log2 ratio” value with UniProt O00507 was -0.348; in the experiment with UniProt P51784 it was -0.0765; with UniProt Q5T2D3, -0.354; with UniProt Q8TE49, -0.488; with UniProt Q9P2H5, -0.199; with UniProt Q9UGI0, -0.199. In addition, the “log2 ratio” value in the experiment with YOD1 was -0.334.
For `O=C(CCl)NC1CCS(=O)(=O)c2ccccc21` (stereo not drawn), the “log2 ratio” value with UniProt O00507 was -0.00358; with UniProt P51784 it was -0.174; with UniProt Q5T2D3, -0.342; with UniProt Q8TE49 it was -1.2 (active); with UniProt Q9P2H5, -0.644; with UniProt Q9UGI0 it was -0.564. For the same molecule, the “log2 ratio” value in the experiment with YOD1 was 0.0479.

(Values after the supplement of paper PMC11732987, “Enantioselective OTUD7B fragment discovery through chemoproteomics screening and high-throughput optimisation” (Communications Chemistry, 2025).)
